According to PubChem BioAssay AID1814 (Broad Institute, 2009):
Screen size: about 300,000 compounds; about 22,000 (7.3%) were called active. Inconclusive results (about 2%) are left out. No stated cut-off is given here; in the data, active means activity score below about -60%; inconclusive means mostly about -28% to -61%; inactive means positive scores. Many of the other results were omitted from the sample, so actives are more common in it than they were.

assay: Activators via SNCA 5'UTR binding, MLPCN (AID 1814); settings: alpha-synuclein 5'UTR reporter, activators screen; stronger effect = lower value; tested at 7.5 µM

Activity score, active:
C/C(=N\Nc1nc2ccccc2[nH]1)c1cccs1 -116%, NS(=O)(=O)c1ccc(NC(=S)NC(=O)c2cccc(Br)c2)cc1 -61.6%, COc1ccc(C2=NOC(COC(=O)c3ccc4ccccc4n3)C2)cc1 (configuration not stated) -68.4%, C=C(C)C(=O)O[C@H]1C/C(C)=C\C(=O)/C=C(\C)[C@H](O)[C@@H]2OC(=O)C(=C)[C@@H]21 -250%, Cn1nc(C(F)(F)F)cc1-c1ccc(/C=C(\C#N)C(=O)c2cccc(C(F)(F)F)c2)s1 -76.5%, Cc1cccc(N(CC(=O)Nc2ccc(-c3nc4ccc(C)cc4s3)cc2)S(C)(=O)=O)c1 -159%, COC(=O)c1ccc(-n2cnc3ccccc32)nc1 -117%, COc1ccccc1-c1cnn2c(N3CCOCC3)cc(C)nc12 -164%, C=CCNC(=O)c1ccc2c3n(nc2c1)-c1ccc(C)cc1CO3 -197%, Cc1ccccc1OCC(=O)Nc1ccc2c(c1)ncn2C -256%, CC(=O)N(C)c1ccc(NC(=O)Nc2cccc3ccccc23)cc1 -70.7%, Cc1ccccc1C(=O)Nc1ccc(N2CCCCCC2)cc1 -160%, CC(=O)N1CCC(C(=O)Nc2nc(-c3ccccc3)ns2)CC1 -82.9%, COc1cc(/C=C(\C#N)c2nc3c(s2)CC(C)CC3)ccc1O (configuration not stated) -208%, CC(O)c1ccc(OCCN(C)c2ccccn2)cc1 (configuration not stated) -143%, N#Cc1nc(Cc2ccccc2)oc1NCCc1ccccc1 -147%, COc1ccc2oc(C(=O)NCc3ccco3)c(C)c2c1 -92.6%, O=C(/C(=C/c1cccc(Cl)c1)c1nc2ccccc2[nH]1)c1ccccc1 -338%, O=C(c1cccs1)N1CCCC(c2nc(-c3ccc(F)cc3)no2)C1 (configuration not stated) -91.6%, Cc1ccc(-c2csc(NC(=O)c3cnccn3)n2)cc1C -97.7%, Cc1nc(-c2ccccc2)sc1C1(C)CC(c2cccnc2)=NO1 (configuration not stated) -91.2%, COc1cc(/C=N/n2c(C)n[nH]c2=S)ccc1OCc1ccccc1 -106%, COc1ccc(C(=O)/C=C/c2ccc(-c3ccccc3)cc2)cc1CSCC(=O)O -90%, CC(=O)c1ccc(NC(=O)CSC(=S)N2CCCC2)cc1 -76.2%, O=C(Nc1ccc(Oc2ccccc2)cc1)c1ccco1 -119%, Cc1cccc(C(=O)NC(=S)N(C)C2CCCCC2)c1 -74.3%, CCN1CCN(c2ccc([N+](=O)[O-])cc2C(=O)c2ccc(Cl)cc2)CC1 -107%, COc1ccc(N2C(=O)c3ccccc3NC2c2ccc(OC)c(CN3CCOCC3)c2)cc1 (configuration not stated) -72.6%, Cc1cccc(C(=O)Nc2ccc(C(=O)/C=C/c3cccs3)cc2)c1 -92.4%, Cc1c(C(=O)N2CCCc3ccccc32)sc2nc(-c3ccccc3)cn12 -83.5%, CSc1cccc(NC(=S)N(C(C)C)C(C)c2ccccn2)c1 (configuration not stated) -66.1%, CCn1nnnc1SCC(=O)c1ccc(C)cc1C -81%, CCCCc1ccc(NC(=S)N2CCCC(CO)C2)cc1 (configuration not stated) -107%, Cc1ccc(NC(=O)c2sc3nc(N)c(C#N)cc3c2N)cc1 -133%, Cc1ccc(F)c(NC(=O)CCc2ccccc2)c1 -92.3%, NC(=O)Nc1ccccc1C(=O)NCCc1ccccc1 -90.2%, c1ccc(Nc2nc(-c3ccncc3)cs2)nc1 -108%, O=C(c1ccc2ccccc2n1)N1CCN(c2ccccc2Cl)CC1 -142%, Cc1cc(-n2nc(C)cc2C)n2ncc(-c3ccccc3)c2n1 -73.6%, N=c1c2c3c(sc2nc2n1CCCCC2)CCCC3 -89.5%, COC(=O)c1ccc(Sc2ccc(F)cc2)c(N)c1 -107%, Cc1nc2sc(C(=O)c3ccccc3)c(N)c2c2c1CCCC2 -156%, Cc1[nH]n(C(N)=S)c(=O)c1N=Nc1ccc(Cl)cc1Cl -112%

Activity score, inactive:
CCN(CC)CCOc1ccc2c(c1)C(=NNC(=O)c1ccccn1)c1cc(OCCN(CC)CC)ccc1-2 109%, COc1ccc2c3c1O[C@H]1C[C@@H](O)C=C[C@@]31CCN(C)C2 62%, CCC(C)(C)c1ccc(Oc2ccc(NC(=O)COC(=O)C3=COCCO3)cc2)cc1 90.6%, CC(=O)Nc1ccc(NC(=O)COc2ccccc2C(=O)Nc2cccc(Cl)c2Cl)cc1 41.1%, COc1ccc(/C=C2\SC(=S)N(CCCC(=O)NC3CCCC3)C2=O)cc1OC 83.7%, O=C(Nc1nc2ccccc2s1)c1ccc2c(c1)OCO2 53.7%, OCCCNc1nccc(-c2cc(Nc3cccc(Cl)c3)ncn2)n1 73.3%, CCOC(=O)c1c(C)[nH]c2c1-c1ccccc1C(=O)C2=O 99.5%, CC(C)(C)c1cc(C(=O)N/N=C/c2ccc([N+](=O)[O-])s2)n[nH]1 64%
